For 71 molecules, max dye-equivalent concentration results are on record in PubChem BioAssay AID588 (National Center for Advancing Translational Sciences (NCATS), 2007).

Among all 59,000 compounds or so, about 25 (0.04%) were called active. No rule for the calls is given here. Only a selection was taken, and actives are over-represented in it overall.

This test in a line: qHTS Assay for Spectroscopic Profiling in Resorufin Spectral Region. Particulars: Compound fluorescence, resorufin region 547/598 nm, buffer; hits give high values. The source says:
NIH Molecular Libraries Screening Centers Network [MLSCN] NIH Chemical Genomics Center [NCGC] […] Occasionally, the artifactual effect may originate from the compound#s own spectral or other biophysical properties which generally tend to track its assay concentration. Pre-screening/profiling the library with respect to the compounds# spectral properties should help one exclude false positives early on. While the most informative fluorescent profiling data set is obtained by performing a full excitation and emission scan of each well by using a monochromator-based plate reader, such an approach is practical only on a very limited scale as scanning each well requires long time. An alternative approach, applied here, is to perform plate reader scans using selected excitation and emission wavelength pairs to generate a multidimensional relational database that correlates compound concentration and the respective relative fluorescence intensity at a given wavelength set. A standard curve of resorufin present on each plate as six-point concentration series, was used to compute a normalized fluorescence response, termed dye-equivalent concentration, for each compound at each concentration.
NCGC Assay Protocol Summary: Buffer: 100 mM Tris buffer, pH 8.0 Dye standard plate: The wells in columns 1 through 4 of a Kalypsys polypropylene 1536-well compound plate were filled with standard solutions of fluorophore corresponding to the spectral region of interest. Solutions of resorufin were placed in the following wells: M1, N1: 3 mM, M2, N2: 300 uM, M3, N3: 30 uM, M4, N4: zero (DMSO), O1, P1: 3 uM, O2, P2: […], O3, P3: 300 nM, O4, P4: zero (DMSO). Assay Steps: Six uL of buffer were dispensed to 1536-well Greiner black plates. Compounds and dye standards (23 nL) were transferred via Kalypsys PinTool. The plates were incubated for 15 min at room temperature, and then read on ViewLux (Perkin-Elmer) High-throughput CCD imager using 547 nm and 598 nm excitation and emission filter set. Keywords: NIH Roadmap, MLSCN, MLI, MLSMR, qHTS, NCGC, Resorufin, Fluorescent Profiling.
(In general: In qHTS, concentration-response curves come from the screen itself.)
Regarding `CCC(=O)Nc1cccc(NC(=O)CSc2nnnn2C2CCCC2)c1`, the max dye-equivalent concentration result was “inactive”.

With `COc1cc(OC)cc(C(=O)NCCSCc2ccco2)c1`, the max dye-equivalent concentration entry is “inactive”.

For the molecule `CCOC(=O)N1CCN(C(=O)c2nn(-c3ccc(C)cc3)c(=O)c3c2c2ccccc2n3C)CC1`, the max dye-equivalent concentration entry is “inactive”.

Turning to `COCCn1c(=O)c(-c2ccccc2)nc2cnc(N3CCOCC3)nc21`, the max dye-equivalent concentration entry is “inactive”.

`COCCn1c(=O)c(-c2cccc(F)c2)nc2cncnc21`: the max dye-equivalent concentration result is “inactive”.

For the molecule `COc1ccccc1N(C(=O)Cn1nnc2ccccc21)C(C(=O)NCc1ccco1)c1ccc(C)o1` (stereo unspecified), the max dye-equivalent concentration result is “inactive”.

As to `O=C(Nc1cnccn1)c1cccnc1`, the max dye-equivalent concentration entry was “inactive”.

Consider `CCOC(=O)c1c(C)[nH]c(C)c1C(=O)CSc1nc(N)cc(N)n1`, for which the max dye-equivalent concentration result was “inactive”.

On to `O=C(CCCn1c(SCC(=O)c2ccc(F)cc2)nc2ccccc2c1=O)NCc1ccco1`, for which the max dye-equivalent concentration entry is “inactive”.

For the molecule `CN(c1ccccc1)c1ccc(/C=c2\s/c(=C(/C#N)C(=O)C(C)(C)C)n(Cc3ccco3)c2=O)cc1`, the max dye-equivalent concentration was 27 nM (active).

Consider `Cc1ccc(S(=O)(=O)N2CCC(C(=O)N[C@@H](C)C(=O)NCCc3ccccc3)CC2)cc1`, for which the max dye-equivalent concentration entry was “inactive”.

Consider `C=CCn1c(SCc2csc(C)n2)nc2scc(-c3ccc(C)o3)c2c1=O`, for which the max dye-equivalent concentration entry was “inactive”.

With `OCCCNCc1ccccn1`, the max dye-equivalent concentration result was “inactive”.

For the molecule `O=C(NCCN=C1NS(=O)(=O)c2ccccc21)c1ccc(S(=O)(=O)N2CCOCC2)cc1`, the max dye-equivalent concentration result was “inactive”.

Take `COCCN(C(=O)CCC(=O)Nc1ccccn1)C(C(=O)NCCC(C)C)c1ccc(OC)cc1` (stereo unspecified): the max dye-equivalent concentration result is “inactive”.

Consider `CCCCC[C@H](O)CCCC(=O)O`, for which the max dye-equivalent concentration entry was “inactive”.

Regarding `Cc1ccc(-n2c(Cc3cccs3)nnc2SCC(=O)OC(C)C)cc1`, the max dye-equivalent concentration result was “inactive”.

As for `CCS(=O)(=O)N1CCC(C(=O)N2CCN(c3ccccc3)CC2)CC1`, the max dye-equivalent concentration result was “inactive”.

With `CCN(c1ccccc1)S(=O)(=O)c1cccc(C(=O)O)c1`, the max dye-equivalent concentration result was “inactive”.

As for `Cn1c(=O)c(CCc2ccccc2)nc2cnc(Nc3ccccc3)nc21`, the max dye-equivalent concentration result is “inactive”.

For `CCC(=O)N1CCc2cc(S(=O)(=O)NC(C(=O)N3CCc4ccccc4C3)C(C)C)ccc21` (stereo unspecified), the max dye-equivalent concentration result was “inactive”.

For the molecule `Cc1ccc(NC(=O)CN2CCC3(O)CCCCC3C2c2ccc3c(c2)OCO3)c(C)c1` (stereo unspecified), the max dye-equivalent concentration entry was “inactive”.

`CCCC(=O)Nc1cc(OCC)c(NC(=O)NC2CCCCC2)cc1OCC`: the max dye-equivalent concentration entry is “inactive”.

As to `COc1ccccc1N1CCN(C(=O)c2c(-c3c(Cl)cccc3Cl)noc2C)CC1`, the max dye-equivalent concentration entry is “inactive”.

Turning to `Cc1cc(C)c2nc(N3CCCC3)c(C#N)cc2c1`, the max dye-equivalent concentration entry is “inactive”.

For `Cc1ccc(NC(=O)NCC(c2cccnc2)N2CCOCC2)cc1` (stereo unspecified), the max dye-equivalent concentration entry was “inactive”.

For `COc1ccc(CN2C(=O)CN=C2Nc2ccc(C)cc2C)cc1`, the max dye-equivalent concentration entry is “inactive”.

For `Cn1c(-c2ccc(C(=O)c3ccccc3)s2)nc2ccccc21`, the max dye-equivalent concentration entry is “inactive”.

With `CNc1ncnc2ccc(-c3cccc(NS(C)(=O)=O)c3)cc12`, the max dye-equivalent concentration entry is “inactive”.

In the case of `CCCCNC(=O)c1ccccc1NC(=O)c1ccccc1N(C)S(C)(=O)=O`, the max dye-equivalent concentration result is “inactive”.

As for `CCN1C(=O)/C(=C\N2CCN(c3cccc(Cl)c3)CC2)SC1=S`, the max dye-equivalent concentration entry is “inactive”.

For `CSc1ccc(-c2c(C#N)c(N)nc3c2c(C)nn3-c2ccccc2)cc1`, the max dye-equivalent concentration result is “inactive”.

Turning to `C=CCn1c(SCC(=O)NC23CC4CC(CC(C4)C2)C3)nc(O)cc1=O`, the max dye-equivalent concentration entry was “inactive”.

As for `COCCNC(=O)C(c1ccc(C)o1)N(Cc1cccs1)C(=O)c1snc(C(N)=O)c1N` (stereo unspecified), the max dye-equivalent concentration entry is “inactive”.

Regarding `COc1cccc(C(=O)c2cc3ccc(O)cc3oc2=O)c1`, the max dye-equivalent concentration entry was “inactive”.

Turning to `CN(C)c1ccc(-c2nc(NCCN3CCOCC3)c3ccccc3n2)cc1`, the max dye-equivalent concentration result was “inactive”.

As to `CCN(CC)Cc1c(C(=O)OC)nnn1-c1nonc1N`, the max dye-equivalent concentration result is “inactive”.

In the case of `CCCCOc1ccc(C(C)(O)CCN2CCOCC2)cc1` (stereo unspecified), the max dye-equivalent concentration result was “inactive”.

In the case of `O=C(Nc1ccc(Cl)cn1)Nc1cccs1`, the max dye-equivalent concentration result is “inactive”.

Consider `CS(=O)(=O)Nc1cccc(-c2cncnc2Nc2ccccc2)c1`, for which the max dye-equivalent concentration result is “inactive”.

Take `O=C1N=C(N2CCOCC2)CS1`: the max dye-equivalent concentration result is “inactive”.

Take `Cc1nc2cnc(N3CCN(C)CC3)nc2n(CCC#N)c1=O`: the max dye-equivalent concentration entry is “inactive”.

For `CN1CCN2c3ccccc3Cc3ccccc3[C@@H]2C1`, the max dye-equivalent concentration result was “inactive”.

As to `Cc1ccc(C(=O)NCC(=O)O)cc1S(=O)(=O)N1CCCCC1`, the max dye-equivalent concentration entry was “inactive”.

For `O=C(c1ccc2c(c1)C(=O)N(c1ccc(Cl)cc1)C2=O)N1CCN(c2ccccn2)CC1`, the max dye-equivalent concentration result is “inactive”.

`Cc1c(C(=O)CN2CCOCC2)[nH]c2ccccc12`: the max dye-equivalent concentration entry is “inactive”.

Turning to `O=c1c(-c2ccc(F)cc2)nc2cncnc2n1-c1ccccc1`, the max dye-equivalent concentration entry was “inactive”.

With `Cc1ccccc1CSc1nnc(-c2cccnc2)n1N`, the max dye-equivalent concentration entry is “inactive”.

For the molecule `CC(C)C(NC(=O)c1cccc(S(=O)(=O)N2CCOCC2)c1)C(=O)NCCc1ccccn1` (stereo unspecified), the max dye-equivalent concentration entry was “inactive”.

Regarding `Cc1c(S(=O)(=O)O)ccc(N=Nc2c(O)c(C(=O)O)cc3ccccc23)c1Cl`, the max dye-equivalent concentration result was “inactive”.

In the case of `Cc1ccc(F)cc1NC(=O)c1cccc(N(C)C)c1`, the max dye-equivalent concentration result is “inactive”.

As to `COc1cccc2cc(C(=O)N(C)C)c(=O)oc12`, the max dye-equivalent concentration result is “inactive”.

`COCCn1c(=O)c(-c2cccs2)nc2cnc(N3CCN(C)CC3)nc21`: the max dye-equivalent concentration result was “inactive”.

Take `CCOC(=O)C1CCN(C(=O)CC2C(=O)N(Cc3ccccc3)C(C)c3nc4ccccc4n32)CC1` (stereo unspecified): the max dye-equivalent concentration entry was “inactive”.

Take `COc1ccccc1C1/C(=C(/O)c2ccc(OC(C)C)cc2)C(=O)C(=O)N1c1cc(C)on1` (stereo unspecified): the max dye-equivalent concentration result is “inactive”.

Take `O=C(CSc1nc2ccccc2[nH]1)c1cccs1`: the max dye-equivalent concentration entry was “inactive”.

On to `Cc1nc2ccc(S(=O)(=O)NCC(=O)O)cc2s1`, for which the max dye-equivalent concentration result was “inactive”.

For the molecule `Cc1ccc(N2CCN(c3ccc(C)cc3)C2c2ccccn2)cc1`, the max dye-equivalent concentration result was “inactive”.

Consider `Nc1cc(=O)nc(SCc2ccccc2)n1Cc1ccco1`, for which the max dye-equivalent concentration entry is “inactive”.

Regarding `Cc1cc(C)c(C)c(S(=O)(=O)Nc2ccc(O)cc2)c1C`, the max dye-equivalent concentration entry is “inactive”.

In the case of `CN(C)CCNC(=O)C(C(=O)c1ccccc1)n1ccccc1=O` (stereo unspecified), the max dye-equivalent concentration result was “inactive”.

For `COc1ccc2[nH]c3ccc(OC)cc3c2c1`, the max dye-equivalent concentration entry was “inactive”.

Consider `O=C(O)C1OC(C(=O)O)C2C1C(F)(F)C2(F)F` (stereo unspecified), for which the max dye-equivalent concentration result was “inactive”.

`CCOCCCN1C(=O)CN(C2CCCCC2)C(=O)C1c1ccc(OCC)c(OC)c1` (stereo unspecified): the max dye-equivalent concentration entry is “inactive”.

As for `COc1ccc(-c2c3c(=O)n(C)c(=O)n(C)c3cn2NC(C)=O)cc1`, the max dye-equivalent concentration result was “inactive”.

Consider `COC(=O)c1ccc(Oc2nc(Nc3ccc(F)cc3)nc(N3CCCC3)n2)cc1`, for which the max dye-equivalent concentration result was “inactive”.

As to `COc1ccc(S(=O)(=O)NC(CC(=O)NCc2ccccc2OC)c2ccco2)cc1` (stereo unspecified), the max dye-equivalent concentration result is “inactive”.

Regarding `CO[C@@H]1/C=C\O[C@]2(C)Oc3c(C)c(O)c4c(O)c(c(CN(C)C)c(O)c4c3C2=O)NC(=O)/C(C)=C\C=C[C@@H](C)[C@@H](O)[C@H](C)[C@@H](O)[C@H](C)[C@H](OC(C)=O)[C@@H]1C`, the max dye-equivalent concentration result was “inactive”.

As to `O=C1C(=O)N(CCN2CCOCC2)C(c2ccccn2)/C1=C(/O)c1ccc(Cl)cc1` (stereo unspecified), the max dye-equivalent concentration result was “inactive”.

For `Cn1c(=NC(=O)c2cnccn2)sc2ccccc21`, the max dye-equivalent concentration entry is “inactive”.

Consider `Cc1cc(C)nc(NC2=NCC(=O)N2c2ccc(Cl)cc2)n1`, for which the max dye-equivalent concentration entry was “inactive”.
